# According to PubChem BioAssay:
# The source made the active and inactive calls. Rule as the data show it: active = inhibition above about 25%; inactive = the rest.
# Experiment: VP16 transactivation inhibitors, counter-screen for SRC1 inhibitor project, cell-based, luminescence, high throughput (AID 588824)
# Conditions: cell-based VP16 transactivation luciferase luminescence; at 3.6 µM; stronger effect = higher value
row,Structure (SMILES),inhibition
1,Cc1sc2ncnc(N3CCC(C(=O)Nc4cc(S(C)(=O)=O)ccc4Cl)CC3)c2c1C,9.27% (inactive)
2,CCN(C(=O)c1cccc(S(=O)(=O)N(C)C)c1)C12CC3CC(CC(C3)C1)C2,19.5% (inactive)
3,Cc1ccc(S(=O)(=O)NCc2ccc3c(c2)OCO3)cc1C,1.6% (inactive)
4,COc1ccc(S(=O)(=O)N(C)c2ccc(C(=O)NCc3ccco3)cc2)cc1OC,-0.34% (inactive)
5,COc1cc(OC)c(OC)cc1/C=C1\CC(C)C/C(=C\c2cc(OC)c(OC)cc2OC)C1=O (stereo not given),2.73% (inactive)
6,Cc1cc(C)c(S(=O)(=O)N2CCCC2=O)c(C)c1N(C)S(C)(=O)=O,-4.1% (inactive)
7,COCCn1c(C)cc(C(=O)CSc2nc3ccccc3s2)c1C,6.14% (inactive)
8,CN(Cc1ccc(OC(F)F)cc1)C(=O)c1cccc(S(=O)(=O)N2CCN(Cc3ccccc3)CC2)c1,35% (active)
9,Cn1cc(S(=O)(=O)Nc2ccc(OC(F)(F)F)cc2)c(=O)n(C)c1=O,-5.51% (inactive)
10,CN1CCN(c2ccc(CNS(=O)(=O)c3ccc(F)cc3Cl)cc2)CC1,-5.39% (inactive)
11,COc1ccc(C(=O)Nc2ccc(Cl)c(S(=O)(=O)N3CCOCC3)c2)cc1,1.15% (inactive)
12,O=C(O)CN1C(=O)/C(=C\c2ccccc2OCc2ccc(Cl)cc2Cl)SC1=S,-7.27% (inactive)
13,CN=C(C)/C(C(=O)OC)=C(/O)c1c(F)cccc1F,3.9% (inactive)
14,C/C(=N\NC(=O)Cc1ccc(Cl)cc1)c1ccccn1,23.3% (inactive)
15,c1ccc(-c2nc(NCCCn3ccnc3)c3ccccc3n2)cc1,-2.43% (inactive)
